The source made the active and inactive calls. Rule for the calls: active = hit-call score of the fitted dose curve at least 0.9, where 1 is the maximum; inactive = score below 0.9.
What was measured:
[1] = read-out: Vascular endothelial growth factor receptor 2 (Homo sapiens) (UniProt P35968); assay: BSK_4H_VEGFRII: BioMAP Diversity Plus: 4H Assay for Vascular endothelial growth factor receptor 2 (VEGFR2) Biomarker Activity (AID 2283031); settings: primary human endothelial cells (HUVEC); actives raise or lower the signal
Method in brief: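 In this multiplexed HUVEC system, biomarker ELISA was performed after 24 h chemical exposure. Parallel SRB staining (TCA fixation, 560 nm) tracked cytotoxicity; DMSO served as baseline.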

[2] = read-out: Vascular cell adhesion molecule 1 (VCAM1), VCAM1 (gene 7412); assay: BSK_4H_VCAM1: BioMAP Diversity Plus: 4H Assay for Vascular cell adhesion molecule 1 (VCAM1) Biomarker Activity (AID 2283033); settings: primary human endothelial cells (HUVEC); actives raise or lower the signal;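 for outcome: cell-surface VCAM-1 protein measured by ELISA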
Method in brief: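 ELISA read-out of VCAM-1 on human umbilical vein endothelium 24 hours after chemical dosing; gain or loss of signal was fitted relative to DMSO, with sulforhodamine B staining of parallel cultures flagging overt cytotoxicity.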

[3] = read-out: Interferon-gamma inducible Protein 10 (IP10), CXCL10 (gene 3627); assay: BSK_BE3C_IP10: BioMAP Diversity Plus: BE3C Assay for Interferon-gamma inducible Protein 10 (IP10) Biomarker Activity (AID 2283034); settings: primary human bronchial epithelial cells; actives raise or lower the signal
Method in brief: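 Chemical is dosed onto human lung bronchial epithelial primary cells, cultures are incubated 24 h, and IP-10 is then quantified by ELISA. Gain or loss of signal is fitted in both directions relative to DMSO.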

[4] = read-out: Monokine induced gamma interferon (MIG), CXCL9 (gene 4283); assay: BSK_BE3C_MIG: BioMAP Diversity Plus: BE3C Assay for Monokine induced gamma interferon (MIG) Biomarker Activity (AID 2283035); settings: primary human bronchial epithelial cells; actives raise or lower the signal;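 for outcome: MIG protein measured by ELISA in BE3C cultures after 24 h of dosing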
Method in brief: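 ELISA read-out of MIG in human lung bronchial epithelial primary cultures, 24 h post-dosing. Bidirectional curve fit vs DMSO baseline.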

[5] = read-out: Transforming growth factor beta 1 (TGFb1), TGFB1 (gene 7040); assay: BSK_BE3C_TGFb1: BioMAP Diversity Plus: BE3C Assay for Transforming growth factor beta 1 (TGFb1) Biomarker Activity (AID 2283036;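 note: TGF-b1 protein level measured by ELISA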); settings: primary human bronchial epithelial cells; actives raise or lower the signal
Method in brief: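 Primary human lung bronchial epithelial cells; compound exposure 24 h; TGF-b1 by ELISA; bidirectional fit, DMSO baseline. Parallel SRB total-protein staining for cytotoxicity.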

[6] = read-out: Plasminogen activator inhibitor-1 (PAI1), SERPINE1 (gene 5054); assay: BSK_BE3C_PAI1: BioMAP Diversity Plus: BE3C Assay for Plasminogen activator inhibitor-1 (PAI1) Biomarker Activity (AID 2283037); settings: primary human bronchial epithelial cells; actives raise or lower the signal
Method in brief: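 Primary human lung bronchial epithelial cells; chemical dosing; 24 h; PAI-1 measured by ELISA; bidirectional fit referenced to DMSO as negative control.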

[7] = read-out: Urokinase-type plasminogen activator receptor (uPAR), PLAUR (gene 5329); assay: BSK_BE3C_uPAR: BioMAP Diversity Plus: BE3C Assay for Urokinase-type plasminogen activator receptor (uPAR) Biomarker Activity (AID 2283039); settings: primary human bronchial epithelial cells; actives raise or lower the signal;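 for outcome: uPAR protein level measured by ELISA on the cells; cells exposed to compound for one day before measurement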
Method in brief: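 Human bronchial epithelial primary cells; chemical exposure 24 h; uPAR by ELISA; bidirectional fit vs DMSO control.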

[8] = read-out: Interleukin-6 (IL6), IL6 (gene 3569); assay: BSK_CASM3C_IL6: BioMAP Diversity Plus: CASM3C Assay for Interleukin-6 (IL6) Biomarker Activity for (AID 2283040); settings: primary human coronary artery smooth muscle cells; actives raise or lower the signal
[9] = read-out: Tissue plasminogen activator (tPA), PLAT (gene 5327); assay: BSK_BE3C_tPA: BioMAP Diversity Plus: BE3C Assay for Tissue plasminogen activator (tPA) Biomarker Activity (AID 2283041); settings: primary human bronchial epithelial cells; actives raise or lower the signal;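 for outcome: tPA level quantified by ELISA one day after compound addition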
Method in brief: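 Primary human lung bronchial epithelial cultures receive test chemical; after 24 h, tPA is quantified by ELISA, and gain or loss of signal is fitted bidirectionally relative to DMSO baseline.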

[10] = read-out: Interleukin-8 (IL8), CXCL8 (gene 3576); assay: BSK_CASM3C_IL8: BioMAP Diversity Plus: CASM3C Assay for Interleukin-8 (IL8) Biomarker Activity (AID 2283042); settings: primary human coronary artery smooth muscle cells; actives raise or lower the signal;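 note: IL-8 protein level quantified by ELISA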
[11] = read-out: Human Leukocyte Antigen - DR isotype (HLADR), HLA-DRA (gene 3122); assay: BSK_CASM3C_HLADR: BioMAP Diversity Plus: CASM3C Assay for Human Leukocyte Antigen - DR isotype (HLADR) Biomarker Activity (AID 2283043); settings: primary human coronary artery smooth muscle cells; actives raise or lower the signal;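 note: cell-surface HLA-DR protein level quantified by ELISA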
[12] = read-out: Macrophage colony-stimulating factor (MCSF), CSF1 (gene 1435); assay: BSK_CASM3C_MCSF: BioMAP Diversity Plus: CASM3C Assay for Macrophage colony-stimulating factor (MCSF) Biomarker Activity (AID 2283044); settings: primary human coronary artery smooth muscle cells; actives raise or lower the signal;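 note: M-CSF protein amount quantified by ELISA after 24 h exposure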
[13] = read-out: Low-density lipoprotein receptor (LDLR), LDLR (gene 3949); assay: BSK_CASM3C_LDLR: BioMAP Diversity Plus: CASM3C Assay for Low-density lipoprotein receptor (LDLR) Biomarker Activity (AID 2283045); settings: primary human coronary artery smooth muscle cells; actives raise or lower the signal;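 note: LDLR protein level on the cell surface quantified by ELISA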
[14] = read-out: Monocyte Chemoattractant Protein-1 (MCP1), CCL2 (gene 6347); assay: BSK_CASM3C_MCP1: BioMAP Diversity Plus: CASM3C Assay for Monocyte Chemoattractant Protein-1 (MCP1) Biomarker Activity (AID 2283046); settings: primary human coronary artery smooth muscle cells; actives raise or lower the signal;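 note: MCP-1 level quantified by ELISA 24 h after dosing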
[15] = BSK_CASM3C_Proliferation: Cell Proliferation Assessment in the BioMAP Diversity Plus: CASM3C Assay (AID 2283047); settings: primary human coronary artery smooth muscle cells;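 note: sulforhodamine B total protein stain as relative cell number at 560 nm; sub-confluent cells exposed 48 h before staining; fitted both ways against DMSO so gain or loss of cell number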
[16] = read-out: Monokine induced gamma interferon (MIG), CXCL9 (gene 4283); assay: BSK_CASM3C_MIG: BioMAP Diversity Plus: CASM3C Assay for Monokine induced gamma interferon (MIG) Biomarker Activity (AID 2283048); settings: primary human coronary artery smooth muscle cells; actives raise or lower the signal;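 note: MIG protein level measured by ELISA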
[17] = read-out: serum amyloid A (SAA), SAA1 (gene 6288); assay: BSK_CASM3C_SAA: BioMAP Diversity Plus: CASM3C Assay for serum amyloid A (SAA) Biomarker Activity (AID 2283049); settings: primary human coronary artery smooth muscle cells; actives raise or lower the signal;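 note: SAA protein level quantified by ELISA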
[18] = BSK_CASM3C_SRB: Viability Assessment in the BioMAP Diversity Plus: CASM3C Assay (AID 2283050); settings: primary human coronary artery smooth muscle cells;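 note: total protein by SRB staining as cytotoxicity measure in parallel cultures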
[19] = read-out: urokinase plasminogen activator (uPA), PLAU (gene 5328); assay: BSK_BE3C_uPA: BioMAP Diversity Plus: BE3C Assay for urokinase plasminogen activator (uPA) Biomarker Activity (AID 2283038); settings: primary human bronchial epithelial cells; actives raise or lower the signal;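 for outcome: uPA protein level quantified by ELISA in cell cultures; uPA read one day after compound addition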
Method in brief: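 Using confluent primary human lung bronchial epithelial cultures, we dosed chemicals, waited 24 h, then ran a uPA ELISA, fitting bidirectionally against DMSO.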

What does the source list for `Oc1ccc2ccccc2c1`?
outcome [1]: inactive; outcome [2]: inactive; AC50 [3]: 32.5 µM (active); outcome [4]: inactive; outcome [5]: inactive; outcome [6]: inactive; outcome [7]: inactive; AC50 [8]: 20 µM (active); outcome [9]: inactive; outcome [10]: inactive; outcome [11]: inactive; outcome [12]: inactive; outcome [13]: inactive; outcome [14]: inactive; outcome [15]: inactive; outcome [16]: inactive; outcome [17]: inactive; outcome [18]: inactive

For `CC(C)(O)c1ccc(CNC(=O)c2cccnc2Oc2ccc3nonc3c2)cc1`, which outcome [1] is on record?
The outcome was “inactive”.

What about the outcome [2] of the same compound?
Its outcome is “inactive”.

And the outcome [3]?
Its outcome is “inactive”.

What about the outcome [4] of the same compound?
The outcome was “inactive”.

And the outcome [5]?
The outcome was “inactive”.

What about the outcome [6] of the same compound?
Its outcome is “inactive”.

And the outcome [19]?
The outcome was “inactive”.

And the outcome [7]?
The outcome was “inactive”.

And the AC50 [8]?
The AC50 was 20 µM (active).

What about the outcome [9] of the same compound?
The outcome was “inactive”.

What about the outcome [10] of the same compound?
The outcome was “inactive”.

And the outcome [11]?
Its outcome is “inactive”.

What about the outcome [12] of the same compound?
The outcome was “inactive”.

What about the outcome [13] of the same compound?
Its outcome is “inactive”.

What about the outcome [14] of the same compound?
Its outcome is “inactive”.

What about the outcome [15] of the same compound?
Its outcome is “inactive”.

And the outcome [16]?
Its outcome is “inactive”.

What about the AC50 [17] of the same compound?
Its AC50 is 27.5 µM (active).

What about the outcome [18] of the same compound?
Its outcome is “inactive”.

Which results are given for `CCCCCCCCCCCC[N+](C)(C)C`?
outcome [1]: inactive; AC50 [2]: 26.8 µM (active); AC50 [3]: 21.8 µM (active); AC50 [4]: 33.1 µM (active); AC50 [6]: 21.9 µM (active); AC50 [19]: 31.6 µM (active); AC50 [7]: 33.9 µM (active); outcome [8]: inactive; AC50 [9]: 15 µM (active); AC50 [10]: 29.1 µM (active); AC50 [11]: 14 µM (active); AC50 [12]: 16.2 µM (active); AC50 [13]: 21.2 µM (active); AC50 [14]: 27.1 µM (active); AC50 [15]: 12.9 µM (active); AC50 [16]: 33.3 µM (active); AC50 [17]: 26 µM (active); AC50 [18]: 27.6 µM (active)

Which outcome [1] does the source give for `CCCCOC(=O)c1ccc(O)cc1` here?
Its outcome is “inactive”.

What about the outcome [2] of the same compound?
The outcome was “inactive”.

And the outcome [3]?
Its outcome is “inactive”.

And the outcome [4]?
The outcome was “inactive”.

And the outcome [5]?
Its outcome is “inactive”.

What about the outcome [6] of the same compound?
The outcome was “inactive”.

What about the outcome [7] of the same compound?
Its outcome is “inactive”.

And the outcome [8]?
The outcome was “inactive”.

And the outcome [9]?
Its outcome is “inactive”.

And the outcome [10]?
The outcome was “inactive”.

And the outcome [11]?
The outcome was “inactive”.

What about the outcome [12] of the same compound?
Its outcome is “inactive”.

And the outcome [13]?
Its outcome is “inactive”.

And the outcome [14]?
The outcome was “inactive”.

What about the outcome [15] of the same compound?
The outcome was “inactive”.

And the outcome [16]?
Its outcome is “inactive”.

And the outcome [17]?
The outcome was “inactive”.

What about the outcome [18] of the same compound?
Its outcome is “inactive”.
